Compound activity as filed in PubChem BioAssay.
AHR activator = human AHR activation | AHR-responsive luciferase reporter cells, luminescence | activation, % at 5 µM | 320,000 tested, 2.5% active | AID 2796; in the data active = activation above about 47%
CR mimetic SO = caloric restriction mimetics inhibiting age-related superoxide in yeast; S. cerevisiae aged cells, superoxide DHE fluorescence; active compounds read low; superoxide response (% of plate mean), % at 10 µM; 330,000 tested, 0.18% active;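 active = superoxide response under a set limit, about three screen SD below normal, cut at about 65% in these data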;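 note: yeast aged for seven days with compound at 30 °C before DHE staining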
PLC-beta3 inh = PLC-beta3 (human) inhibition, primary screen | Purified PLC-beta3, fluorogenic substrate, fluorescence | inhibition, % at 12.2 µM | 370,000 tested, 0.18% active | Q01970 | AID 720704; in the data active = inhibition above about 11%
PLCg1 inh = inhibitors of human phospholipase C gamma1; 370,000 tested, 0.84% active; purified PLC-gamma1, fluorogenic substrate, fluorescence; P19174; AID 720700; inhibition, % at 12.2 µM; in the data active = inhibition above about 9.5%
HIF act = HIF pathway transcriptional activation. U2OS HRE-luciferase reporter, luminescence; normalized: DMSO 0%, desferrioxamine 100%. activation, % at 7.5 µM (by protocol). AID 1910. 300,000 tested, 0.32% active;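 active = mean activation of at least 10% of the iron chelator positive control signal, with at least half of replicates also reaching 10%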
sPLA2-III inh = Blocks human group III sPLA2 activity; Q9NZ20; 370,000 tested, 0.56% active; QFRET BODIPY PC-A2 liposome hydrolysis, fluorescence; inhibition, % at 12.2 µM;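 active = inhibition above mean plus 3 SD of compounds lying within the high and low control bounds, cut at about 19% in these data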
AHR act confirm = confirmation of human aryl hydrocarbon receptor activators; 2,300 tested, 87% active; human cells, AHR-responsive luciferase reporter, luminescence; shares compounds with AHR activator; activation, % at 9 µM; in the data active = activation above about 49%;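 note: HepG2 hepatoma cells carrying a DRE-driven firefly luciferase reporter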
PXR counter = counter-screen for AHR activators: human PXR activators. activation, % at 11.6 µM. 2,300 tested, 88% active. cell-based PXR reporter, luciferase luminescence. shares compounds with AHR activator; in the data active = activation above about 11%;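 note: human hepatoma DPX-2 cells expressing full-length human PXR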
A number is an active result. Compounds with a hit are over-represented: about 3.9% of the library has one in this group of screens.

COCCn1c(=NC(=O)CCS(=O)(=O)c2ccccc2)sc2cc(C(=O)OC)ccc21 was read as AHR activator inactive, CR mimetic SO inactive, PLC-beta3 inh inactive, PLCg1 inh inactive, HIF act inactive and sPLA2-III inh inactive.
`Cc1[nH]c2ccccc2c1C(=O)C(=O)N1CCCc2ccccc21` gave AHR activator inactive, CR mimetic SO inactive, PLC-beta3 inh inactive, PLCg1 inh inactive, HIF act inactive and sPLA2-III inh inactive.
O=c1c(-c2ccc(Cl)cc2)cnc2n1CCS2 was read as AHR activator 116, CR mimetic SO inactive, PLC-beta3 inh inactive, PLCg1 inh inactive, HIF act inactive, sPLA2-III inh inactive, AHR act confirm 131 and PXR counter 53.
For CCOc1ccc(-c2cc(C(=O)NCc3cc(OC)cc(OC)c3)[nH]n2)c(C)c1 the results were PLC-beta3 inh inactive, PLCg1 inh inactive and sPLA2-III inh inactive.
`Cc1ccc(N2CCN(CC(O)COc3ccccc3)CC2)cc1` (stereo not given) gave AHR activator inactive, CR mimetic SO inactive, PLC-beta3 inh inactive, PLCg1 inh inactive, HIF act inactive and sPLA2-III inh inactive.
`Clc1ccsc1-c1csc(-c2cccnc2)n1` gave AHR activator 85, CR mimetic SO inactive, PLC-beta3 inh inactive, PLCg1 inh inactive, HIF act inactive, sPLA2-III inh inactive, AHR act confirm 142 and PXR counter 25.
Screening O=C(N/N=C/C1CC2CCC1C2)c1c[nH]c2ccccc12 (stereo not given) returned AHR activator 86.8, CR mimetic SO inactive, PLC-beta3 inh inactive, PLCg1 inh inactive, HIF act inactive, sPLA2-III inh inactive, AHR act confirm inactive and PXR counter inactive.
`C=CCn1c(C)nnc1SCC(=O)Nc1ccccc1C(=O)NC1CC1` gave PLC-beta3 inh inactive, PLCg1 inh inactive and sPLA2-III inh inactive.
Cn1cc(C(=O)N/N=C/c2cccc([N+](=O)[O-])c2)c2ccccc21 was read as AHR activator 99, CR mimetic SO inactive, PLC-beta3 inh inactive, PLCg1 inh inactive, HIF act inactive, sPLA2-III inh inactive, AHR act confirm inactive and PXR counter 19.
O=C(NC(=S)Nc1ccc(S(=O)(=O)Nc2nccs2)cc1)c1ccccc1 was read as AHR activator inactive, CR mimetic SO inactive, PLC-beta3 inh inactive, PLCg1 inh inactive, HIF act inactive and sPLA2-III inh inactive.
For C[C@H](O)[C@@H]1CN2CCc3c([nH]c4c(-c5ccccc5)cccc34)[C@@H]2C[C@@H]1N(C)C(=S)Nc1ccc(C#N)cc1 the results were PLC-beta3 inh inactive, PLCg1 inh inactive and sPLA2-III inh inactive.
For Cc1cccc(NC(=O)C2CCCN(c3cnccn3)C2)c1 (stereo not given) the results were AHR activator 88, CR mimetic SO inactive, PLC-beta3 inh inactive, PLCg1 inh inactive, HIF act inactive, sPLA2-III inh inactive, AHR act confirm 70 and PXR counter 32.
Screening Cc1ccc(N/N=C(\C#N)C(=N)N2CCOCC2)cc1 returned AHR activator 123, CR mimetic SO inactive, PLC-beta3 inh inactive, PLCg1 inh inactive, HIF act inactive, sPLA2-III inh inactive, AHR act confirm 115 and PXR counter 16.
For CC(=O)Nc1cccc(-c2csc(Nc3ccccn3)n2)c1 the results were AHR activator 85, CR mimetic SO inactive, PLC-beta3 inh inactive, PLCg1 inh inactive, HIF act inactive, sPLA2-III inh inactive, AHR act confirm 74 and PXR counter inactive.
For O=C(NCc1ccc2c(c1)OCO2)Nc1ccc(Cl)cc1 the results were AHR activator inactive, CR mimetic SO inactive, PLC-beta3 inh inactive, PLCg1 inh inactive, HIF act inactive and sPLA2-III inh inactive.
C=C(C)CNC(=S)N/N=C\c1ccc2c(c1)OCO2 was read as AHR activator 82, CR mimetic SO inactive, PLC-beta3 inh inactive, PLCg1 inh inactive, HIF act inactive, sPLA2-III inh inactive, AHR act confirm 64 and PXR counter 67.
`Cc1cccn2c(Nc3ccccc3)c(-c3ccccn3)nc12` gave AHR activator inactive, CR mimetic SO inactive, PLC-beta3 inh inactive, PLCg1 inh inactive, HIF act inactive and sPLA2-III inh inactive.
